Here are results for 104 compounds from ChEMBL document CHEMBL4513216, “Probing the Open Global Health Chemical Diversity Library for Multistage-Active Starting Points for Next-Generation Antimalarials” (ACS Infect Dis, 2020).

Molecules are shown by their SMILES. Among all 68,000 compounds or so, about 2,700 (4%) showed an effect of 50% or more. For the sample, strong results were picked, then their nearest neighbours and some compounds at random.

The assay relates to Plasmodium berghei. The assay is described as follows: Screen against P. berghei liver stage (PbLuc), transformed with Luciferase, at 2uM. Format: functional, HepG2. The following applies: tested at 2 uM.
For `Cn1nc(C2CCCN(Cc3cccc(F)c3)C2)c2nccnc21` (centres undefined), the INHIBITION amounted to -13.37%.

For the compound `CC(C)CC(NC(=O)Nc1ccc(F)c(Cl)c1)C(=O)O` (centres undefined), the INHIBITION was found to be 56.54%.

As to `CC(C)c1nc2c(n1C)CCN(CC(=O)Nc1nncs1)C2`, the INHIBITION is 60.09%.

For `Cc1cc2c(cc1Cl)C=CC1(CCN(CC(=O)N3CCCC3)CC1)O2`, the INHIBITION came out at -28%. `Cc1nn(C)c(C)c1C1CCCN1C(=O)c1ccc(C(N)=O)cn1` (centres undefined): the INHIBITION was -27.71%. Take `CCN(CC)[C@@H]1CN(C(=O)c2ccc(C#N)cc2)[C@@H]2CCCO[C@H]12`: the INHIBITION was -58.31%. Regarding `Cc1ccc(CN2CCOC3(CCCN(c4cccc(F)c4)C3)C2)o1` (centres undefined), the INHIBITION is recorded as 22.15%. Under `Cc1csc(C(=O)NCCN2CCC(c3cccs3)CC2)c1` stands 18.23%; under `CN(Cc1noc(C2CC2)n1)C1CCN(Cc2nnc(C3CC3)o2)C1` (centres undefined), 51.19%; under `CCC1c2ccccc2CCN1C(=O)c1ccnc(C(=O)OC)c1` (centres undefined), 20.34%. With `O=C(CCNC(=O)C1CCCC1)NCc1ccccc1Cn1cncn1`, the INHIBITION is -14.17%. Consider `CC(C)(C)C(O)CN1CCN(CCOCC(F)(F)F)CC1` (centres undefined), for which the INHIBITION worked out at -17.11%. With `CN(C)c1cc2c(nn1)CCN(C(=O)c1cc3c(s1)CCC3)C2`, the INHIBITION is on record as -7.96%. With `COc1c(Cl)cc(C(=O)NCCNc2ncccn2)cc1Cl`, the INHIBITION is reported as 21.97%. Under `O=C(Nc1cccnc1)c1ccc(-n2cncn2)nn1` stands -7.69%; under `Cc1nnsc1CN(C)C(=O)CCn1cnc2ccccc21`, -40.44%; under `CCCS(=O)(=O)c1ccc(N2CCN(Cc3ccccc3)CC2)nn1`, 27.54%.

On to `Cc1cc(C(=O)NCC2CCS(=O)(=O)C2)ccc1NC(=O)c1ccco1` (centres undefined), for which the INHIBITION is given as -34.12%. Take `Cc1nnc(SCCC(=O)N(C)Cc2ccc(F)cc2F)[nH]1`: the INHIBITION is recorded as 10.05%. The value for `CCS(=O)(=O)N1C[C@H]2CC[C@](O)(c3ccc(C)cc3)[C@H]2C1` was 38.23%; that for `CNC(=O)C(C)(C)NC(=O)c1cc(COc2ccccc2OC)[nH]n1` was -25.61%; that for `CC(C)c1nnc2n1CCN(CC(=O)N1CCc3sccc3C1)C2` was -38.92%. Regarding `Cc1cc(Br)cnc1NCCN1CCC(N(C)C)CC1`, the INHIBITION is reported as 64.9%.

Regarding `O=C(Cn1nc2c(cc1=O)CCCC2)NC(C(=O)O)c1ccccc1` (centres undefined), the INHIBITION is recorded as 25.23%. As for `Cn1ccnc1-c1nc(N2CCCCC2)ncc1-c1ccccc1F`, the INHIBITION was -29.24%. As to `CCc1ccc(NC(=O)N2C[C@H]3CC[C@@]4(N=C(C)N(C)C4=O)[C@H]3C2)cc1`, the INHIBITION was 17.4%. With `Cc1csc([C@@H]2C[C@H]3CN(c4ncc(F)cn4)C[C@H]3O2)n1`, the INHIBITION was 19.01%.

For `Cn1ccc(CS(=O)(=O)Cc2ccccc2)cc1=O`, the INHIBITION is reported as 36.53%. Consider `Cc1cc(C)c2nc(CN3CCC(CN)C3)cc(O)c2c1` (centres undefined), for which the INHIBITION stood at 25.06%. Under `CC(Cn1cccn1)NC(=O)Nc1nccs1` (centres undefined) stands 43.93%; under `CNC(=O)[C@@H]1[C@@H](c2ccccc2)CN2CCN(Cc3ccco3)C[C@H]12`, -0.14%. Consider `CN(CC(=O)NCc1ccccn1)C1CCCN(c2cccnn2)C1` (centres undefined), for which the INHIBITION is -117.12%. On to `N#Cc1ccccc1N1CCCN(C(=O)CCc2nccs2)CC1`, for which the INHIBITION was found to be 63.95%. For `CC(C)NC(=O)CNC(=O)C12CCC(=O)N1c1cc(Cl)ccc1S2` (centres undefined), the INHIBITION stood at 62.51%. For the compound `O=C(C1CCC2(CCN(Cc3cccnc3)CC2)CO1)N1CCCC1` (centres undefined), the INHIBITION is given as -84.83%. On to `COCCN(CCOC)c1ncccc1Cl`, for which the INHIBITION amounted to 67.7%. In the case of `Cc1nn(C)c(C)c1CN(C)S(=O)(=O)c1c(C)n[nH]c1C`, the INHIBITION was 16.49%. `COCC1(C(=O)N2CCC(c3nccn3CC3CC3)CC2)CCC1`: the INHIBITION worked out at 52.57%.

In the case of `c1c[nH]c(-c2cn(CCSc3cnn[nH]3)nn2)n1`, the INHIBITION was 11.19%. For the compound `CCN1C(=O)CCC12CCCN(Cc1nccs1)CC2` (centres undefined), the INHIBITION was -23.02%. The value for `OC(CN1CCN(CC2CC2)CC1)c1ccc(Br)cc1` (centres undefined) was 50.32%. Take `CC(NC(=O)NCCn1ccnc1)c1ccc2c(c1)OCCCO2` (centres undefined): the INHIBITION turned out to be -16.99%. As to `COC(=O)[C@H]1C[C@@H](O)CCN1S(=O)(=O)c1cc(Cl)ccc1OC`, the INHIBITION was 55.18%. As for `Cc1ncsc1CN1Cc2cnn(C)c2C(COCC2CC2)C1` (centres undefined), the INHIBITION came out at 50.17%.

For `CCc1nnc(CSc2ccccn2)o1`, the INHIBITION is -9.88%.

Take `Cc1ccc(Cl)cc1N1CCC(CNC(=O)CC(F)(F)F)C1` (centres undefined): the INHIBITION came out at 42.92%. In the case of `O=C(NCCCN1CCOCC1)c1cc(-c2ccccc2)[nH]n1`, the INHIBITION is recorded as -55.91%. For `C[C@]1(O)CCN(Cc2ncccc2F)C[C@@H]1Oc1cccc(F)c1`, the INHIBITION is 14.47%. Under `CCOc1ccc(NC(=O)N2CCOC(C(N)=O)C2)cc1Cl` (centres undefined) stands 51.4%.

In the case of `CS(=O)(=O)c1cccc(S(=O)(=O)NC(=O)CC2CCCCC2)c1`, the INHIBITION was -20.19%. Under `Cn1nc(C2CCCN(Cc3ccc(F)c(F)c3)C2)c2nccnc21` (centres undefined) stands 38.65%. For the compound `COc1cccc(CC(=O)N2CCCC2c2nc(C)c(F)c(O)n2)c1` (centres undefined), the INHIBITION is reported as 52.82%. Under `CCOCC1CCN(C(=O)C(c2ccccc2F)N(C)C)CC1` (centres undefined) stands -45.44%; under `CCCc1nc(CN(CC)C(=O)c2onc3ccccc23)no1`, -12.7%. Take `C1CC(c2nnc(CN3CCCC3c3noc(C4CC4)n3)o2)C1` (centres undefined): the INHIBITION is on record as 21.43%. On to `CC(Cn1cccn1)NC(=O)NCCc1cccnc1` (centres undefined), for which the INHIBITION was 10.53%. In the case of `CNC(=O)[C@H]1C[C@H]2CN(C(=O)Nc3ccc(F)cc3)C[C@@H]1O2`, the INHIBITION is given as 56.15%.

Take `O=c1c2cn[nH]c2nc(SCCN2CCCC2)n1-c1ccccc1`: the INHIBITION came to -15.12%.

In the case of `CC(c1cccnc1)N(C)Cc1ccccn1` (centres undefined), the INHIBITION is on record as -18.23%. Under `COc1ccc(C)cc1CN1CCN(Cc2nccn2C)C(C)C1` (centres undefined) stands 50.61%; under `Cc1cc(C2CCCN(C(=O)CCc3cscn3)C2)n[nH]1` (centres undefined), -0.13%. In the case of `N#Cc1ccc(N2CCC3(CC2)CC(Oc2cccnc2)CO3)cc1` (centres undefined), the INHIBITION is 38.49%.

Consider `CCc1nc(CCNC(=O)NC2CC(=O)N(C(C)(C)C)C2)cs1` (centres undefined), for which the INHIBITION was 3.62%. Take `CSCc1noc(CN2CCC3(CC2)CC(=O)N(CC(C)C)C3)n1`: the INHIBITION is recorded as 10.61%. `CCCn1cc(C(=O)NC2CCN(CC(=O)NC3CC3)CC2)c(C)n1`: the INHIBITION is reported as 16.35%. The value for `O=S(=O)(NCCCn1cncn1)c1ccc2c(c1)CCCC2` was -5.74%; that for `NCC1CCCCN1C(=O)Cc1cccc(Cl)c1` (centres undefined) was -22.89%.

As to `CN(Cc1cc(Br)cn1C)C(=O)c1cscn1`, the INHIBITION was 30.06%. On to `Nc1cc(N2CCCC(COc3ccc(F)cc3)C2)nc(N)n1` (centres undefined), for which the INHIBITION is recorded as 17.48%. On to `CC(CO)NS(=O)(=O)c1cccc(C(C)C)c1` (centres undefined), for which the INHIBITION was determined as 60.13%. As to `CC(C)N1[C@H](CN2CCCC2)C[C@@H]2CN(C(=O)c3ccoc3)CC[C@@H]21`, the INHIBITION is recorded as 50.32%.

Consider `O=C(NCCO)C1(Cc2ccccc2-c2ccncc2)CCOCC1`, for which the INHIBITION came out at 26.14%. The value for `CC1CN(C(=O)C2(c3ccc(F)cc3F)CCOCC2)CCO1` (centres undefined) was 20.14%; that for `Cn1cc(C2CCCN2C(=O)Cc2n[nH]c3ccccc23)cn1` (centres undefined) was 63.95%; that for `CN(CCc1cn[nH]c1)C(=O)C1CC(=O)N(Cc2ccccn2)C1` (centres undefined) was 48.93%.

With `CCn1ccc(CNC(=O)c2cc(OC)cc(OC)c2)n1`, the INHIBITION worked out at 65.06%. The value for `CSCC(=O)N1CCc2c(cnc(C)c2-c2noc(-c3cc[nH]n3)n2)C1` was 18.84%; that for `COCCN1C(=O)CC[C@@H]2[C@H]1CCN2Cc1ccc(C)s1` was 10.17%; that for `Cn1cc(Cl)c(C(=O)N2CCCN(C3Cc4ccccc4C3)CC2)n1` was -18.65%.

Consider `Cn1c(Cn2cccn2)nnc1C1CCN(Cc2ccccc2Cl)CC1`, for which the INHIBITION is given as 15.75%. Turning to `CN(Cc1ccsc1)C(=O)c1ccc(C2CCCO2)s1` (centres undefined), the INHIBITION is -15.11%. As for `Cc1nc(S(=O)(=O)N2CCc3[nH]nc(CCC(C)C)c3C2)cn1C`, the INHIBITION was 26.75%. In the case of `c1cnc(N2CC3(CCN(C4CCOCC4)CC3)c3ccccc32)nc1`, the INHIBITION amounted to -23.45%.

In the case of `Cc1nc2sccn2c1C(=O)N1CCc2c(nc(N)[nH]c2=O)C1`, the INHIBITION is -14.71%. For the compound `CN1CCN(Cc2cn3c(n2)CN(Cc2cccnc2)CC3)CC1`, the INHIBITION stood at -59.73%.

With `NC(=O)c1cn(CC2CC2)c(C2CC2)n1`, the INHIBITION is recorded as -4.87%. For the compound `CN(CC(=O)N1CCC(Oc2ccc(C(F)(F)F)cn2)CC1)S(C)(=O)=O`, the INHIBITION is 17.26%. Take `Cc1noc(CN(C)C2CCCN(Cc3noc(C4CC4)n3)C2)n1` (centres undefined): the INHIBITION turned out to be -23.42%. For the compound `Cc1cc(N(C)C)nc(N2CCn3c(C)nnc3C2)n1`, the INHIBITION is reported as 29.13%. Take `CN1CCO[C@@H]2CN(C(=O)Cc3cccs3)CC[C@@H]2C1`: the INHIBITION is 52.96%. Consider `Cc1nc(-c2ccccc2C)n(CC(=O)NC2CCCC2)n1`, for which the INHIBITION is 31.57%. Consider `CN1CC(=O)N(c2cnn(C)c2)CC12CCN(C(=O)c1ccsc1)C2` (centres undefined), for which the INHIBITION was -6.94%.

As for `CNC(=O)[C@@H]1COC[C@H]2CN(C(=O)c3cccc(OC)c3)C[C@H]21`, the INHIBITION is listed as 11.6%. Take `CNc1cc(C2CCCNC2)nc(C)n1` (centres undefined): the INHIBITION worked out at -23.54%.

As to `Cc1ncncc1-c1ccnc(N(C)C)n1`, the INHIBITION worked out at 22.5%. Regarding `CC(C)(CN1CCC(Cc2cccc(C(=O)O)c2)C1)N1CCOCC1` (centres undefined), the INHIBITION was -32.96%.

Take `Cc1ccc(S(=O)(=O)NC[C@H]2OC[C@@H](NCc3ccccc3)[C@@H]2O)cc1`: the INHIBITION is 75.87%. As to `O=C(NCCCOCC1CCCO1)c1cccnc1N1CCOCC1` (centres undefined), the INHIBITION came to 10.49%. Take `Nc1cc(CCC2CN(Cc3ccc4cc[nH]c4c3)CCO2)ccn1` (centres undefined): the INHIBITION was 52.69%. Regarding `N#Cc1cccc(CN2Cc3nccn3CC(COCC3CC3)C2)c1` (centres undefined), the INHIBITION is reported as -17.39%. For `CC(C)N1CCO[C@@H]2CN(C(=O)Cc3cccs3)CC[C@@H]2C1`, the INHIBITION is recorded as -7.26%. The value for `COc1cccc2c1OCC(C(=O)N(Cc1ccncc1)CC(C)C)C2` (centres undefined) was 17.2%; that for `CCN(CC)S(=O)(=O)c1csc(C(=O)N2CCC(C(N)=O)CC2)c1` was 14.27%.

In the case of `O=c1[nH]nc2nc(N3CCOCC3)ccn12`, the INHIBITION was -60.22%.
